These results are taken from PubChem BioAssay (NCATS).

Results filed as inconclusive are left out. Entries that show only a call come without a potency. Unmarked numbers belong to inactive results. Calls of active or inactive are those of the source. The call rests on the fitted dose curve; in most records, active means well fitted inhibition curve with a large enough effect; inconclusive means small, poorly fitted or top-dose-only effect; inactive means flat fitted curve, though single readings scatter.

The target of the test is Calcium and integrin-binding protein 1 (Homo sapiens) (UniProt Q99828). In words: Primary qHTS for Identification of Calcium Integrin Binding Protein 1 (CIB1) Competitor (AID 1508620).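 Further: GST tagged CIB1 binding a fluorescein labelled alphaIIb integrin peptide tracer; top concentration of the series differs between compounds.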 The note with it: CIB1-GST / FITC-alphaIIb peptide fluorescence polarization; series mostly up to 114 µM. In outline: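 Fluorescence polarization competition: CIB1-GST (1 uM final) preincubated with compound 15 min at room temperature, then FITC-labeled alphaIIb peptide (100 nM final) added for another 15 min. Polarization read at Ex 480/Em 540.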
Chain of Calcium and integrin-binding protein 1 (Homo sapiens) (Q99828 whole entry, looked up): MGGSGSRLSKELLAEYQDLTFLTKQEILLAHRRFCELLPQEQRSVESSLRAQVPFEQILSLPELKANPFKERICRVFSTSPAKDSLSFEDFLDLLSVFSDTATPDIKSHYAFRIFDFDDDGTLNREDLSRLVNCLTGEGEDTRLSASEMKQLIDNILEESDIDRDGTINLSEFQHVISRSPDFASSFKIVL
Consider `CN(C(=O)Cc1ccccc1)C(CN1CCCC1)c1ccccc1` (stereo unspecified), for which the Potency result is “inactive”.
On the same count and under the same terms, next, `C=CC(C)(C)c1[nH]c2cccc3c2c1C[C@@H]1[C@@H]3[C@@H](OC(C)=O)[C@H](C)CN1C`: “inactive”.
As for `C=CC(C)(O)CC/C=C(\C)C(=O)O[C@H]1[C@H](O)[C@@H](CO)O[C@@H](OC(=O)[C@]23CCC(C)(C)CC2C2=CCC4[C@@]5(C)CC[C@H](O[C@@H]6O[C@H](CO[C@@H]7OC[C@H](O)[C@H](O)[C@H]7O[C@@H]7OC[C@@H](O)[C@H](O)[C@H]7O)[C@@H](O)[C@H](O)[C@H]6O)C(C)(C)C5CC[C@@]4(C)[C@]2(C)CC3)[C@@H]1OC1OC(C)C(O[C@@H]2OC[C@@H](O)[C@H](O[C@@H]3OC[C@@H](O)[C@H](O)[C@H]3O)[C@H]2O)C(O)C1O` (stereo partly specified), the activity change, negative = inhibition was -11.1% [at 12.4 µM].
On to `CCCCCCn1c(=O)c(C(=O)Nc2ccc(C(=O)OCCC)cc2)c(O)c2ccccc21`, for which the Potency result was “inactive”.
Still for that read-out and setting: for `Clc1ccc(OCC2=NCCN2)cc1Cl` the value was “inactive”.
On the same count and under the same terms, next, `C[C@H](NC(=O)Cc1cc(F)cc(F)c1)C(=O)N[C@@H]1N=C(c2ccccc2)c2ccccc2N(C)C1=O`: “inactive”.
Still for that read-out and setting: next, `COC(=O)N1CCN(C(=O)Cc2ccc(Cl)c(Cl)c2)[C@@H](CN2CCCC2)C1`: “inactive”.
As to `C[C@@](O)(COc1ccc(C#N)cc1)C(=O)Nc1ccc(C#N)c(C(F)(F)F)c1`, the Potency result was “inactive”.
Same read-out and setting: next, `COc1ccccc1CN[C@H]1C2CCN(CC2)[C@H]1C(c1ccccc1)c1ccccc1`: “inactive”; `CCc1[nH]c2ccc(OC)cc2c1CCN(C)C`: “inactive”.
As for `OC1(c2ccc(Cl)cc2)c2ccccc2C2=NCCN21` (stereo unspecified), the Potency entry is “inactive”.
